The values that follow come from ChEMBL document CHEMBL3988442, “University of Dundee, Small-Polar-MMV Screening Library” (2021).

For some of these results: Results with a measured potency or affinity are listed apart.

Parameters in all cases: scale not given: direction of the effect not stated beside the values
The target in experiment [1] is Protein translocase subunit SecA (Escherichia coli (strain K12)) (UniProt P10408). The experiment is described as follows: Assay to Identify E. coli SecA ATPase Inhibitors. In kind it is functional. Particulars: 30 µM.
For experiment [2], the target named is T1, Ubiquitin-activating enzyme e1, putative (Leishmania donovani (strain BPK282A1)) (UniProt E9BSI1).
T1 sequence (whole entry): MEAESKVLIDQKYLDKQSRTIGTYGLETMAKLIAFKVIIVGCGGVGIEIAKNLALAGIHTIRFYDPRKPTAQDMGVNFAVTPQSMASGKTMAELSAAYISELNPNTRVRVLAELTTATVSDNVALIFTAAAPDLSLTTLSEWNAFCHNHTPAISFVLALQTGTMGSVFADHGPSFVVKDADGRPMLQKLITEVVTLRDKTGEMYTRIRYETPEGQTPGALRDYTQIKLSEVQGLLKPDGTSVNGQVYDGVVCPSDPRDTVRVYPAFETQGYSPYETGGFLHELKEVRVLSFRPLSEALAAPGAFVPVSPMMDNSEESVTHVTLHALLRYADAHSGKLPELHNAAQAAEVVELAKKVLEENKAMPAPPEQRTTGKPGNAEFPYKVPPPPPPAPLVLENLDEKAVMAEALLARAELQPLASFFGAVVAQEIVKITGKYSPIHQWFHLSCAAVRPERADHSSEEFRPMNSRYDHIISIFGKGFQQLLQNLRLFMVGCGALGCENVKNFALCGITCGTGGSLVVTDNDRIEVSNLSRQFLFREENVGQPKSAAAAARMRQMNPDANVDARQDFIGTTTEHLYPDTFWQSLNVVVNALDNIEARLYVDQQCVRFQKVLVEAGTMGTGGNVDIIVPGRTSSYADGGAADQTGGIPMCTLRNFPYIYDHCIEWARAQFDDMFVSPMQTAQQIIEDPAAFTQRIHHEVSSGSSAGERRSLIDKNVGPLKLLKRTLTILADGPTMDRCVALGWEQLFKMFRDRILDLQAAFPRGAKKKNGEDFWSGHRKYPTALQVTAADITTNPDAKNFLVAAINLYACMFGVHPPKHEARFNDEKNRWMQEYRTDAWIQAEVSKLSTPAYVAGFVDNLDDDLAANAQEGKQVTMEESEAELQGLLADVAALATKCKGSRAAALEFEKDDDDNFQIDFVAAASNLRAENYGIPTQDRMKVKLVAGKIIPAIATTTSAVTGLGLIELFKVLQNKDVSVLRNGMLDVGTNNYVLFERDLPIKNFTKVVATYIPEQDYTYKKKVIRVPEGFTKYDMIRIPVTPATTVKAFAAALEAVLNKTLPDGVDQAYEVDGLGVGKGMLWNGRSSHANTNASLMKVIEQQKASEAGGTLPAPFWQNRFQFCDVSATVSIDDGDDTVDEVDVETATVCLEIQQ
The experiment is described as follows: Leishmania donovani Ubiquitin Activating Enzyme (LdE1). It is filed as functional. Conditions: 30 µM.

In experiment [3] the target is AMP-activated protein kinase, AMPK (Homo sapiens) (UniProt P54646+O43741+P54619+Q9UGJ0+Q9Y478+Q13131+Q9UGI9). The experiment is described as follows: AMP-dependent Kinase enzyme assay. An in vitro enzyme assay that detects ADP turnover that is directly proportional to AMPK activity. This uses naive AMPK that is activated during the assay with MK-8722. In kind it is functional. Particulars: 30 µM.

In experiment [4] the target is Sialic acid-binding Ig-like lectin 9 (Homo sapiens) (UniProt Q9Y336). The experiment is described as follows: Hs-Siglec9 ALPHAscreen SOP 20170721. Particulars: 10 µM. A general note: Bead proximity is the source of the signal in Alpha formats.
Experiment [5] has as its system Trypanosoma cruzi. Briefly: Trypanosoma cruzi phosphomannomutase and mannose-1-phosphate guanylyltransferase assay. In kind it is functional. Conditions: 10 µM.
Experiment [6] concerns the target T2, Arginase-2, mitochondrial (Homo sapiens) (UniProt P78540).
T2 sequence (whole entry): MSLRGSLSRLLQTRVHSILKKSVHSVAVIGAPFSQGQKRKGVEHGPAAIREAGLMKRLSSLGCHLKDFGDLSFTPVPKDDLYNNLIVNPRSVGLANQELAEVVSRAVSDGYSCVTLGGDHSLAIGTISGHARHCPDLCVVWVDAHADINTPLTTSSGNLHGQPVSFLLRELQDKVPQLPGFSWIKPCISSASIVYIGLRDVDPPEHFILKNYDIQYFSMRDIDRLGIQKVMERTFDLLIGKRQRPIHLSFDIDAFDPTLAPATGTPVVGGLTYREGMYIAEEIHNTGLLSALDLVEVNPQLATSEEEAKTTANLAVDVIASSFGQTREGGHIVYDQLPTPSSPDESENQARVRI
Briefly: in vitro enzyme assay to detect the production of urea directly proportional to the activity of Arginase II. Further: in the data most compounds retested in dose-response had high values. It is filed as functional. Conditions: 33.3 µM.

The target in experiment [7] is T3, Proteasome subunit beta (Trypanosoma cruzi) (UniProt O96673).
T3 sequence (whole entry): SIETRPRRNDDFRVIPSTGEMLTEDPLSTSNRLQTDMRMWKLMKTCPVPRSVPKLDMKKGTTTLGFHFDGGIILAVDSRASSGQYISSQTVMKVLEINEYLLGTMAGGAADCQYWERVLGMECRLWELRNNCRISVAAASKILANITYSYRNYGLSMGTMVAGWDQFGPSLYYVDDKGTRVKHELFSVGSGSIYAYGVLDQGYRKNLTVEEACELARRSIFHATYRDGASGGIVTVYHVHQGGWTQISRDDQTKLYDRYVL
Briefly: Trypanosoma cruzi proteasome chymotrypsin-like activity (TcProtChymo) assay. Further: in the data most compounds retested in dose-response had high values. Conditions: 9.37 µM. In kind it is functional.

The species entered for experiment [8] is Homo sapiens. The experiment is described as follows: To identify inhibition of the IFN signalling (Jak-Stat) pathway via expression of an eGFP reporter gene under the control of an IFN-stimulated response element (ISRE) containing MxA promoter. It is filed as functional. Conditions: 30 µM. (In general: A reporter such as luciferase makes a cellular process visible.)

For experiment [9], the target named is T4, Tyrosyl-tRNA synthetase, putative (Trypanosoma cruzi (strain CL Brener)) (UniProt Q4DSP6).
T4 sequence (whole entry): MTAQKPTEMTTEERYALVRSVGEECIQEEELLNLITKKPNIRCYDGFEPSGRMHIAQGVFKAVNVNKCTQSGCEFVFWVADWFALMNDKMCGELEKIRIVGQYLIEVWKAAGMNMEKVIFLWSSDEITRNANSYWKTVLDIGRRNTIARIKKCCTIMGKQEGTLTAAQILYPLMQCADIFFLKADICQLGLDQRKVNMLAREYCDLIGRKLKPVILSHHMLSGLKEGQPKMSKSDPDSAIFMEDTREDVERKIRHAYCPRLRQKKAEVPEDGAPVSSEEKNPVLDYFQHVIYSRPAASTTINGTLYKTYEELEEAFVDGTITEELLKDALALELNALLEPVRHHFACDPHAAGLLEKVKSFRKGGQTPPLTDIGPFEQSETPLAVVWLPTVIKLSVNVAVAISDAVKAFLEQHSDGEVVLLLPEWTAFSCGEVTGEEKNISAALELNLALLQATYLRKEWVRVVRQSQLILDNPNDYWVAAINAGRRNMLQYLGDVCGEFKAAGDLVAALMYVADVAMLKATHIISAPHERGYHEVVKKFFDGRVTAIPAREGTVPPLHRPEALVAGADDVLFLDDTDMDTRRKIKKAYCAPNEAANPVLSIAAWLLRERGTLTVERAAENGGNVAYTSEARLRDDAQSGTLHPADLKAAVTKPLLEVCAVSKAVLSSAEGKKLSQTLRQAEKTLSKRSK
Briefly: Trypanosoma cruzi tyrosyl tRNA synthetase (TcYRS) _High Tyrosine SOP. Further: in the data most compounds retested in dose-response had high values. In kind it is functional. Conditions: 30 µM.

Experiment [10] addresses T4, Tyrosyl-tRNA synthetase, putative (Trypanosoma cruzi (strain CL Brener)). Briefly: Trypanosoma cruzi tyrosyl tRNA synthetase (TcYRS) SOP. It is filed as functional. Conditions: 30 µM.
Experiment [11] has as its target Chromo domain-containing protein 1 (Saccharomyces cerevisiae (strain ATCC 204508 / S288c) (Baker's yeast)) (UniProt P32657). Briefly: ScCHD-1 Enzyme Inhibition Assay. Further: in the data most compounds retested in dose-response had high values. Particulars: 30 µM. It is filed as functional.

Sequence of Sialic acid-binding Ig-like lectin 9 (Homo sapiens) (Q9Y336 whole entry): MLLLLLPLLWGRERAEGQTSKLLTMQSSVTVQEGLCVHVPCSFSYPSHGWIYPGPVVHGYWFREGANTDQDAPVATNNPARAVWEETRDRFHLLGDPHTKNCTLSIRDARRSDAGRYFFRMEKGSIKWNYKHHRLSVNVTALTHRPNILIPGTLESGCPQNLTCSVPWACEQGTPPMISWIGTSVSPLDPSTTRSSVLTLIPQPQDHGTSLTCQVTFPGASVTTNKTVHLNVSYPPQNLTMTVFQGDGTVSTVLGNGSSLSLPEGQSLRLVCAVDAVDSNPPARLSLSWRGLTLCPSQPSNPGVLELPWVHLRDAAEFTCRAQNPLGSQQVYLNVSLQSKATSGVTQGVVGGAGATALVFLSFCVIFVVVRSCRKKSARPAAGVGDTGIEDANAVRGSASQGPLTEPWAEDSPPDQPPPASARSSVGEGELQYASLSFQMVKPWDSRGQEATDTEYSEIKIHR
Sequence of Protein translocase subunit SecA (Escherichia coli (strain K12)) (P10408 whole entry): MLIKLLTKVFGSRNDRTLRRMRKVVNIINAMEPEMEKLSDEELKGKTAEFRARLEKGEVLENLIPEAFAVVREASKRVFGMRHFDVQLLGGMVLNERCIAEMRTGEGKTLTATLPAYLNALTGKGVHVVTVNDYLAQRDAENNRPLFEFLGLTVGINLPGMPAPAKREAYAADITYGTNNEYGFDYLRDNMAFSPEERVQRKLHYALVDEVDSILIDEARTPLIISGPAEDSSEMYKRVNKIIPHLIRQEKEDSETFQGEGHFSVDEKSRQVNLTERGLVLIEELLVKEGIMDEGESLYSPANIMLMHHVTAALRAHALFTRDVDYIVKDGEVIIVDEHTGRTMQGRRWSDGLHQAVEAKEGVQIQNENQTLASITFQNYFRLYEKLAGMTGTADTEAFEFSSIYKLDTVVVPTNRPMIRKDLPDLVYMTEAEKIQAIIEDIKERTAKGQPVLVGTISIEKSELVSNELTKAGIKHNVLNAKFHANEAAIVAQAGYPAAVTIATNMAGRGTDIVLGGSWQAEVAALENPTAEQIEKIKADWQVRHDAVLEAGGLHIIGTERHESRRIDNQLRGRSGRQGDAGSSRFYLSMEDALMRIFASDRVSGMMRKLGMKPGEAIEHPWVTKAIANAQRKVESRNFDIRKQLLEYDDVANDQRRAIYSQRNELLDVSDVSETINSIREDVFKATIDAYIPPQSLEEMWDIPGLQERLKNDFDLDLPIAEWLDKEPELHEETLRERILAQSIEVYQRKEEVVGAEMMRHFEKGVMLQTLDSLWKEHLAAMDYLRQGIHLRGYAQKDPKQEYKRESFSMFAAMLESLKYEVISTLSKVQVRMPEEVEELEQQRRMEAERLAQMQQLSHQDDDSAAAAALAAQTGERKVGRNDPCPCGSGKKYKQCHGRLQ
Sequence of Chromo domain-containing protein 1 (Saccharomyces cerevisiae (strain ATCC 204508 / S288c) (Baker's yeast)) (P32657 whole entry, the tested form may be a part): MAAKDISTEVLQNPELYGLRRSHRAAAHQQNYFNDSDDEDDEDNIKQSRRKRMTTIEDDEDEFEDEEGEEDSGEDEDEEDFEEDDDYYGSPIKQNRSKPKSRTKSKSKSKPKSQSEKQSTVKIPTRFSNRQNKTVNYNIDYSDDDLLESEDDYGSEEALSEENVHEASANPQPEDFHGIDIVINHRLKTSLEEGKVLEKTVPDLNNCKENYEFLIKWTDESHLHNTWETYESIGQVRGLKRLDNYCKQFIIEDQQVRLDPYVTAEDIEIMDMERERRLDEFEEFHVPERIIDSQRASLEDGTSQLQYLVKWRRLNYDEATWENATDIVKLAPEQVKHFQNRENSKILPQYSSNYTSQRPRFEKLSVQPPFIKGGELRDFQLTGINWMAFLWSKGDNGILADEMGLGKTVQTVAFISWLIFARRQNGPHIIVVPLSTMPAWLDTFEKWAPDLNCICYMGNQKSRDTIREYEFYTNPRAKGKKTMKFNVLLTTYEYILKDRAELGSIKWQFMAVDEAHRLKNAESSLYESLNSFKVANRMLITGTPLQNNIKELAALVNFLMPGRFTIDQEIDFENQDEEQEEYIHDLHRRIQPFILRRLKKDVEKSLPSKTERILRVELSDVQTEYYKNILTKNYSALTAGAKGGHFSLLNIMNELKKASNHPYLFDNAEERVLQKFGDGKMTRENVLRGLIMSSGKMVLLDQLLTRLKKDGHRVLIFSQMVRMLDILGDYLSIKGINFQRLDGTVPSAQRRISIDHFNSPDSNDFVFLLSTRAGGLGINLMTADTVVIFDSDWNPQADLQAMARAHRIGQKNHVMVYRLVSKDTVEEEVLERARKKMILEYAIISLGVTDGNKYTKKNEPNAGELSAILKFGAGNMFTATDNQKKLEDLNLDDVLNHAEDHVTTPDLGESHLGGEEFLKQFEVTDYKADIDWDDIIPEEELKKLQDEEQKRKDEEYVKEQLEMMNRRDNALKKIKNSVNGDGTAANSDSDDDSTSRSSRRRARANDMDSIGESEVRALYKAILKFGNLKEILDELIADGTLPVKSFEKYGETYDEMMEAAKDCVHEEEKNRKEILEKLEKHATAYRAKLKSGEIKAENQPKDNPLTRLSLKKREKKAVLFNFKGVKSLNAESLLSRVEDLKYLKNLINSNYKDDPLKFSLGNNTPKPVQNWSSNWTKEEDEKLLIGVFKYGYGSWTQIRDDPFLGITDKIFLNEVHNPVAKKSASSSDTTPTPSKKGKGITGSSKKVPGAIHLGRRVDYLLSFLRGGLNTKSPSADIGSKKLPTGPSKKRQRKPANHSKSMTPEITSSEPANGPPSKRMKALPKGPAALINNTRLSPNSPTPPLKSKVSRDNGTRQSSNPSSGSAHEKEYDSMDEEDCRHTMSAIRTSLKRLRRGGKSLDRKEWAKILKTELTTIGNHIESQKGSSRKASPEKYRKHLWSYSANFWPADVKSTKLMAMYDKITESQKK

As to `CCC(=O)N1CCC(c2nnc(Cn3cccn3)n2C2CC2)CC1`, the Percent Effect in [1] was -5.96%; in [2], 18.1%; in experiment [3], -4.09%; in experiment [4], 12.6%; in experiment [5] it was 2.23%; in experiment [6] it was -0.442%. Moreover, the Percent Effect is 8.07% in [7]; -1.41% in experiment [8]; 4.21% in experiment [9]; 12.8% in [10]; -0.227% in experiment [11].

On to `CN(CCc1ccccn1)S(=O)(=O)N1CCCC1c1ccco1` (stereo unspecified), for which the Percent Effect in experiment [1] is 0.19%; in experiment [2], 16.2%; in experiment [3], 2.74%; in [4], -10.8%; in experiment [5], -9.94%; in experiment [6] it was 4.25%. In addition, the Percent Effect in experiment [7] was 13.1%; in experiment [8], 17.6%; in experiment [9], 6.93%; in experiment [10], 11%; in experiment [11], -5.75%.

As for `Cc1nnc2n1CCN(C(=O)c1cc(Cl)c[nH]1)C2`, the Percent Effect was -3.51% in experiment [1]; -15.8% in [2]; 7.83% in [3]; 10.9% in experiment [4]; 0.376% in experiment [5]; 1.92% in experiment [6]. Besides, the Percent Effect in experiment [7] is 2.84%; in experiment [8] it was -3.3%; in [9], 0.49%; in experiment [10], -4.88%; in experiment [11] it was 3.54%.

On to `O=C(CCc1nccs1)N1CCN(c2ccccc2F)CC1`, for which the Percent Effect in experiment [1] is -4.98%; in experiment [2] it was 7.59%; in experiment [3] it was -1.29%; in experiment [4], -1.48%; in experiment [5] it was 8.4%; in [6], -6.46%. Moreover, the Percent Effect in experiment [7] is -2.05%; in experiment [8] it was 5.18%; in [9], 2.46%; in [10], 8.86%; in [11] it was -2.22%.

Take `Cc1cc2nc(SCC(=O)N3CCOCC3)n(CC(C)C)c(=O)c2[nH]1`: the Percent Effect in experiment [1] was 2.16%; in experiment [2], 13.2%; in [3], 2.03%; in experiment [4], -4.31%; in experiment [5], -4.77%; in experiment [6] it was 11.8%. For the same compound, the Percent Effect is 18.3% in experiment [7]; -10.6% in experiment [8]; -1.06% in experiment [9]; 10.4% in experiment [10]; -2.79% in experiment [11].

On to `CS(=O)(=O)N[C@@H]1CCO[C@]2(CCN(C(=O)c3cnccn3)C2)C1`, for which the Percent Effect in [1] is -3.71%; in experiment [2], 10.8%; in experiment [3] it was 1.74%; in experiment [4], -2.86%; in [5], 1.07%; in [6], 0.955%. The Percent Effect turned out to be 22.7% in [7]; 5.57% in experiment [8]; 7.57% in experiment [9]; 17.9% in experiment [10]; 2.48% in [11].

`O=C1N(Cc2cccc(F)c2F)CCCC1(O)CNC1CCCC1` (stereo unspecified): the Percent Effect in experiment [1] is -6.14%; in [2], 16%; in experiment [3] it was -3.79%; in experiment [4], 22.4%; in experiment [5], 5.55%; in [6], 7.29%. Besides, the Percent Effect is 4.36% in experiment [7]; 4.41% in [8]; 3.83% in experiment [9]; 6.17% in experiment [10]; 97.3% in [11].

Consider `CCS(=O)(=O)N1CCC2(CC(=O)N(c3cccc(C)c3)C2)C1` (stereo unspecified), for which the Percent Effect in [1] is -2.42%; in experiment [2] it was 8%; in [3] it was -0.745%; in experiment [4], 0.841%; in experiment [5], 1.54%; in experiment [6] it was -48.9%. For the same compound, the Percent Effect in experiment [7] was 8.21%; in experiment [8] it was -25.8%; in experiment [9], 8.33%; in experiment [10], 27.5%; in experiment [11], -6.79%.

As for `CC(NC(=O)NCCCn1cccn1)c1ccc2c(c1)NC(=O)CO2` (stereo unspecified), the Percent Effect in experiment [1] was -6.96%; in [2] it was 25.3%; in [3], -6.75%; in experiment [4], -5.5%; in experiment [5], 10.1%; in experiment [6], -3.42%. Moreover, the Percent Effect in experiment [7] is 10.2%; in experiment [8] it was 15.4%; in [9], 8.37%; in [10], 29.1%; in experiment [11] it was -10.1%.

On to `Clc1ccc2cccnc2c1CN1CCCC1Cn1cncn1` (stereo unspecified), for which the Percent Effect in experiment [1] is -1.02%; in experiment [2] it was -10.8%; in experiment [3] it was -3.88%; in experiment [4], -0.559%; in experiment [5], -5.85%; in experiment [6] it was 4.99%. The Percent Effect is 7.18% in [7]; 63.7% in experiment [8]; 7.92% in experiment [9]; -1.22% in [10]; 5.04% in experiment [11].

Regarding `Cc1ncsc1CN1C[C@H](C(=O)N2CCCO2)[C@@H]2CCO[C@@H]2C1`, the Percent Effect in experiment [1] is -2.57%; in [2] it was -8.22%; in experiment [3], -4.3%; in experiment [4], 10.2%; in experiment [5], 7.74%; in experiment [6], -7.58%. The Percent Effect was 16.5% in [7]; -2.42% in experiment [8]; 5.21% in experiment [9]; 3.7% in experiment [10]; -1.86% in experiment [11].
